# Test results: PubChem BioAssay (Tox21)
# Results filed as inconclusive are left out. Active and inactive are the calls of the source. The call rests on the fitted dose curve; in most records, active means well fitted curve in the direction sought with a large enough effect in the repeat runs; inconclusive means weak or mixed curves; inactive means no such curve, though single readings can be large; an effect the other way counts as inactive or inconclusive.
# Assay: A CellTox Green Cytotoxicity Assay to monitor cytotoxicity in HepG2 cells - 8 hour (AID 1224890); further: nearly all actives have a fitted effect of over 45% in size; further: potency means the concentration at half of the fitted maximal effect
# Details: CellTox Green fluorescence; series mostly up to 76.8 µM; cytotoxicity increase: at the top concentration
# How it was run: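 HepG2 cells were seeded together with the CellTox Green dye at 600 cells/well, left 5 h at 37 C/5% CO2, then given compounds in DMSO. Fluorescence from dye bound to dead-cell DNA was read repeatedly over 40 h of treatment at 37 C.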
# On the % scale 0 is the no-effect control and ±100 the full control effect.
SMILES,cytotoxicity increase,Potency
CCC(=O)CC(C)CC (centres undefined),2.33% [at 0.29 µM] (inactive),
C=C/C=C/C=C/CCCCC,-1.01% [at 15.8 µM] (inactive),
Oc1c(Br)cc(Br)c2cccnc12,4.02% [at 35.3 µM] (inactive),
CCCOc1sc(C(=O)N2CCC(c3cc(CN)ccc3F)CC2)c(C)c1Br,,40 µM (active)
O=S(O)O,-4.46% [at 15.8 µM] (inactive),
C=CC/C=C/C/C=C/C/C=C/C,-1.83% (inactive),
C=CCCCCCCC=C,-1.27% (inactive),
CCCCN(C)C,1.46% (inactive),
CC(NCCC(c1ccccc1)c1ccccc1)c1ccccc1 (centres undefined),,23.9 µM (active)
CCCCCCCCCCCCCCCC,-2.77% (inactive),
CCc1cccc(CC)c1NC(=O)C(=O)O,9.19% (inactive),
O=C1OC(OC(=O)c2cccnc2Nc2cccc(C(F)(F)F)c2)c2ccccc21 (centres undefined),-7.71% [at 35.3 µM] (inactive),
CN1[C@@H]2CC[C@H]1CC(OC(=O)C(CO)c1ccccc1)C2 (some centres undefined),,inactive
CC(COC(=O)c1ccccc1)OC(=O)c1ccccc1 (centres undefined),-7.38% (inactive),
CCOC(=O)CN,-2.19% (inactive),
COC(=O)CC(C)CCC=C(C)C (centres undefined),4.81% (inactive),
CCCCCCCC(=O)OCC,6.29% (inactive),
CCOC(/C=C(\C)CCC=C(C)C)OCC,-9.56% (inactive),
CCC1CCCCC1,-6.07% (inactive),
O=C1c2c(O)ccc(O)c2C(=O)c2c(NCCNCCO)ccc(NCCNCCO)c21,-59.2% [at 35.3 µM] (inactive),
C=CC(C)(CCC=C(C)C)OC(=O)/C=C/c1ccccc1 (centres undefined),,43.6 µM (active)
COc1nccnc1CC(C)C,2.94% (inactive),
Clc1ccccc1CN1CCc2sccc2C1,-7.71% [at 35.3 µM] (inactive),
CCC(C)c1ccccc1 (centres undefined),-6.66% (inactive),
CCCCCCCOC(=O)c1ccccc1C(=O)OCCCCCCC,-7.98% (inactive),
COCC(=O)O[C@]1(CCN(C)CCCc2nc3ccccc3[nH]2)CCc2cc(F)ccc2[C@@H]1C(C)C,,23.9 µM (active)
O[C@@H](c1cc(C(F)(F)F)nc2c(C(F)(F)F)cccc12)[C@H]1CCCCN1,,26.8 µM (active)

# Assay: qHTS assay to identify small molecule antagonists of the estrogen receptor alpha (ER-alpha) signaling pathway using the BG1 cell line in the presence of 0.1 nM 17-beta-estradiol - cell viability counter screen (AID 1259241); further: nearly all actives have a fitted effect of over 40% in size
# Details: VM7Luc4E2 (BG1) viability, CellTiter-Fluor protease, 22 h, 0.1 nM estradiol agonist added; series mostly up to 92.4 µM; activity change, negative = cytotoxicity: at the top concentration
# How it was run: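 Following 5 days in phenol red-free medium with charcoal-stripped serum, VM7Luc4E2 cells received test compounds alongside 0.1 nM 17beta-estradiol (final) at 37C for 22 hr. Live cells were then quantified via protease-substrate fluorescence.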
SMILES,"activity change, negative = cytotoxicity",Potency
CCC(=O)CC(C)CC (centres undefined),-17.1% [at 0.349 µM] (inactive),
C=C/C=C/C=C/CCCCC,-4.24% [at 19 µM] (inactive),
Oc1c(Br)cc(Br)c2cccnc12,-17.3% [at 42.5 µM] (inactive),
CCCCCCCC/C=C\CCCCCCCC(=O)NCc1ccc(O)c(OC)c1,-5.02% [at 42.5 µM] (inactive),
O=S(O)O,0.521% [at 19 µM] (inactive),
C=CC/C=C/C/C=C/C/C=C/C,4.43% (inactive),
C=CCCCCCCC=C,0% (inactive),
CCCCN(C)C,2.17% (inactive),
CC(NCCC(c1ccccc1)c1ccccc1)c1ccccc1 (centres undefined),-1.39% [at 42.5 µM] (inactive),
CCCCCCCCCCCCCCCC,-3.12% (inactive),
CCc1cccc(CC)c1NC(=O)C(=O)O,6.37% (inactive),
O=C1OC(OC(=O)c2cccnc2Nc2cccc(C(F)(F)F)c2)c2ccccc21 (centres undefined),-8.3% [at 42.5 µM] (inactive),
CN1[C@@H]2CC[C@H]1CC(OC(=O)C(CO)c1ccccc1)C2 (some centres undefined),,inactive
CC(COC(=O)c1ccccc1)OC(=O)c1ccccc1 (centres undefined),0.405% (inactive),
CCOC(=O)CN,2.13% (inactive),
COC(=O)CC(C)CCC=C(C)C (centres undefined),-8.67% (inactive),

SMILES,"activity change, negative = cytotoxicity",Potency
CCCCCCCC(=O)OCC,-1.25% (inactive),
CCOC(/C=C(\C)CCC=C(C)C)OCC,2.38% (inactive),
CCC1CCCCC1,-8.55% (inactive),
CCCCCCCCCCCCCCNCCO,-2.11% [at 42.5 µM] (inactive),
C=CC(C)(CCC=C(C)C)OC(=O)/C=C/c1ccccc1 (centres undefined),-2.03% (inactive),
COc1nccnc1CC(C)C,0.948% (inactive),
CCCCC(CC)COC(=O)c1ccc(O)cc1 (centres undefined),,inactive
Cc1c(C(=O)O)cccc1[N+](=O)[O-],-0.194% (inactive),
Clc1ccccc1CN1CCc2sccc2C1,-10.7% [at 42.5 µM] (inactive),
Clc1ccc(C(c2ccccc2Cl)C(Cl)Cl)cc1 (centres undefined),,inactive
CCC(C)c1ccccc1 (centres undefined),-1.68% (inactive),
CCCCCCCOC(=O)c1ccccc1C(=O)OCCCCCCC,0.98% (inactive),
COCC(=O)O[C@]1(CCN(C)CCCc2nc3ccccc3[nH]2)CCc2cc(F)ccc2[C@@H]1C(C)C,-25.7% [at 42.5 µM] (inactive),
O[C@@H](c1cc(C(F)(F)F)nc2c(C(F)(F)F)cccc12)[C@H]1CCCCN1,8.79% [at 42.5 µM] (inactive),
CC(C)=C1CC[C@@H](C)CC1=O,8.26% (inactive),
SCCCCCCCCS,1.82% (inactive),

# Assay: qHTS assay to identify small molecule antagonists of the androgen receptor (AR) signaling pathway using the MDA cell line in the presence of 0.5 nM R1881 - cell viability counter screen (AID 1259242); further: nearly all actives have a fitted effect of over 45% in size; further: potency means the concentration at half of the fitted maximal effect
# Details: MDA-kb2 viability, CellTiter-Fluor protease fluorescence, 16 h; series mostly up to 92.4 µM; viability change, negative = cytotoxic: at the top concentration
# How it was run: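 MDA-kb2 cells (human breast carcinoma, stably carrying MMTV-luciferase reporter) were exposed to compounds with 0.5 nM R1881 (final) for 16 hr at 37C, 0% CO2; viability then read as live-cell protease fluorescence (CellTiter-Fluor, 30 min) in the same wells.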
SMILES,"viability change, negative = cytotoxic",Potency
CCC(=O)CC(C)CC (centres undefined),2.57% [at 0.349 µM] (inactive),
C=C/C=C/C=C/CCCCC,-0.871% [at 19 µM] (inactive),
Oc1c(Br)cc(Br)c2cccnc12,-20.7% [at 42.5 µM] (inactive),
CCCCCCCC/C=C\CCCCCCCC(=O)NCc1ccc(O)c(OC)c1,-5.85% [at 42.5 µM] (inactive),
CCCOc1sc(C(=O)N2CCC(c3cc(CN)ccc3F)CC2)c(C)c1Br,,39.7 µM (active)
O=S(O)O,4.5% [at 19 µM] (inactive),
NCCCCCCNCCCCCCN,-2.8% (inactive),
C=CC/C=C/C/C=C/C/C=C/C,0.454% (inactive),
C=CCCCCCCC=C,1.65% (inactive),
CCCCN(C)C,0.175% (inactive),
CC(NCCC(c1ccccc1)c1ccccc1)c1ccccc1 (centres undefined),,21.1 µM (active)
CCCCCCCCCCCCCCCC,1.52% (inactive),
CCc1cccc(CC)c1NC(=O)C(=O)O,4.39% (inactive),
O=C1OC(OC(=O)c2cccnc2Nc2cccc(C(F)(F)F)c2)c2ccccc21 (centres undefined),-2.38% [at 42.5 µM] (inactive),
CN1[C@@H]2CC[C@H]1CC(OC(=O)C(CO)c1ccccc1)C2 (some centres undefined),,inactive
CC(COC(=O)c1ccccc1)OC(=O)c1ccccc1 (centres undefined),-1.28% (inactive),
CCOC(=O)CN,-0.55% (inactive),
COC(=O)CC(C)CCC=C(C)C (centres undefined),-0.624% (inactive),

SMILES,"viability change, negative = cytotoxic",Potency
CCCCCCCC(=O)OCC,2.87% (inactive),
CCOC(/C=C(\C)CCC=C(C)C)OCC,7.34% (inactive),
CCC1CCCCC1,-0.337% (inactive),
CCCCCCCCCCCCCCNCCO,-8.87% [at 42.5 µM] (inactive),
O=C1c2c(O)ccc(O)c2C(=O)c2c(NCCNCCO)ccc(NCCNCCO)c21,,21.1 µM (active)
Cc1c(-c2ccc(O)cc2)n(Cc2ccc(OCCN3CCCCCC3)cc2)c2ccc(O)cc12,,29.8 µM (active)
C=CC(C)(CCC=C(C)C)OC(=O)/C=C/c1ccccc1 (centres undefined),3.71% (inactive),
COc1nccnc1CC(C)C,-1.61% (inactive),
CCCCC(CC)COC(=O)c1ccc(O)cc1 (centres undefined),,inactive
Cc1c(C(=O)O)cccc1[N+](=O)[O-],-2.25% (inactive),
Clc1ccccc1CN1CCc2sccc2C1,4.68% [at 42.5 µM] (inactive),
Clc1ccc(C(c2ccccc2Cl)C(Cl)Cl)cc1 (centres undefined),,inactive
CCC(C)c1ccccc1 (centres undefined),-1.85% (inactive),
CCCCCCCOC(=O)c1ccccc1C(=O)OCCCCCCC,10.4% (inactive),
COCC(=O)O[C@]1(CCN(C)CCCc2nc3ccccc3[nH]2)CCc2cc(F)ccc2[C@@H]1C(C)C,,21.1 µM (active)
CC(C)=C1CC[C@@H](C)CC1=O,0.19% (inactive),
SCCCCCCCCS,0.193% (inactive),
